The campaign covered roughly 190,000 compounds. About 1,600 (0.84%) were called active. What follows is part of a selection rich in actives, with near analogues and random picks from the rest. Values without a mark were called inactive.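 How the source made its calls: active means inhibition above a set limit, derived from the sample mean plus 3 SD (cut at about 45% in these data); inconclusive means one replicate passes the limit while the other fails; inactive means the rest.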

The assay in a line: APP 5'UTR translational reporter suppression – APP 5'UTR luciferase, SH-SY5Y cells, primary screen (AID 1285). The settings on record: SH-SY5Y APP 5'UTR-luciferase reporter, luminescence; at 2 µM; hits give high values. (Reporter assays use an easily measured gene product as a stand-in for the process of interest.)
As to `N=C1/C(=C/c2cccn2-c2cccc([N+](=O)[O-])c2)C(=O)N=C2SC=CN12`, the inhibition is 17.8%.

Turning to `Cc1ccc(/C=N/NC(=O)COc2ccccc2-c2ccccc2)cc1`, the inhibition is 97% (active).

Consider `CC1CC(C)CN(C(=O)CSc2ccsc2[N+](=O)[O-])C1` (stereo unspecified), for which the inhibition is -3.7%.

Regarding `CCOC(=O)c1c(C)[nH]c2c1-c1ccccc1C(=O)C2=O`, the inhibition is 95.9% (active).

On to `CCC1(CC)NC(=O)N(CC(=O)OCC(=O)NC(=O)c2ccccc2)C1=O`, for which the inhibition is 5.8%.

In the case of `CCOc1ccc(C2C(C(=O)NC)=C(C)Nc3nc4ccccc4n32)cc1OC` (stereo unspecified), the inhibition was 11.5%.

As for `COC(=O)/C=C\C(=O)Nc1cccc([N+](=O)[O-])c1`, the inhibition was 65% (active).

As for `O=C(COC(=O)c1cc(S(=O)(=O)N2CCCCC2)ccc1Cl)NCc1ccco1`, the inhibition was 5%.

`COc1cc(/C=C2\SC(=S)N(Nc3ncc(C(F)(F)F)cc3Cl)C2=O)cc(OC)c1OC`: the inhibition was 0.7%.

Take `COc1ccccc1NC(=O)C1=C(C)Nc2nc3ccccc3n2C1c1cccs1` (stereo unspecified): the inhibition is 91% (active).

For `O=C(Nc1ccc2c(c1)OCO2)c1sc2cc(Cl)ccc2c1Cl`, the inhibition is -85%.

With `CCOC(=O)c1c(NC(=O)C2CC=CCC2C(=O)O)sc(C)c1CC` (stereo unspecified), the inhibition was -12.9%.

Take `COc1ccc(-n2nnnc2-c2nc3ccccc3s2)cc1`: the inhibition was -237%.

In the case of `CCNC(=O)CCc1nc(-c2ccc(C(C)(C)C)cc2)no1`, the inhibition is 51.8% (active).

In the case of `CCOc1cccc(-c2nnc3sc(COc4ccc(OC)cc4)nn23)c1`, the inhibition was -2.3%.

Turning to `CC(C)(C)NC(=O)NC(=O)COC(=O)CCC1CCCCC1`, the inhibition is 61.5% (active).

On to `COc1cc(OC)cc(C(=O)N[C@H](C(=O)OCC(=O)NC(C)c2ccccc2)C(C)C)c1` (stereo partly specified), for which the inhibition was 14.5%.

Regarding `CN(C(=O)CSc1nnc(N)s1)c1c(N)n(Cc2ccccc2)c(=O)[nH]c1=O`, the inhibition is -12.7%.

For the molecule `CCOC(=O)C(NC(=O)CC(C)C)(Nc1sc2c(c1C(N)=O)CCCC2)C(F)(F)F` (stereo unspecified), the inhibition is 5.1%.

On to `C=CCOC(=O)C1=C(C)NC(SCC(=O)OCC)=C(C#N)C1c1ccc(C)cc1` (stereo unspecified), for which the inhibition is -6.5%.

For `O=C(N/N=C/c1ccc2c(c1)OCO2)c1ccc(Cn2cc([N+](=O)[O-])cn2)o1`, the inhibition is -17.9%.

As to `O=C1/C(=C\c2cccnc2)CN(Cc2ccccc2)C/C1=C\c1cccnc1`, the inhibition is 97.1% (active).

In the case of `COCCn1c(C)cc(C2=NNC(=Nc3ccc(F)cc3)SC2)c1C`, the inhibition is -82.3%.

As to `Cc1ccc(C2CC(=O)NC(SCC(=O)OCc3ccccc3)=C2C#N)o1` (stereo unspecified), the inhibition was 18%.

As for `Cc1ccc(C(=O)OC2CCCN(C)C2)cc1` (stereo unspecified), the inhibition was 5.1%.

On to `O=C(NCc1ccco1)C(=O)c1cn(CC(=O)N2CCCCCC2)c2ccccc12`, for which the inhibition was -1.5%.

For the molecule `Nc1ccc(Oc2ccc(Cl)cc2)cc1`, the inhibition is 11.4%.

With `O=C(CSc1ncn[nH]1)Nc1nsc(-c2ccccc2)n1`, the inhibition was -2.5%.

Regarding `CCOC(=O)C1=C(C)Nc2nc3ccccc3n2C1c1cccs1` (stereo unspecified), the inhibition is 6.6%.

As to `COc1ccc(Cc2n[nH]c(=S)n2NC(=O)Nc2ccc(C)cc2)cc1`, the inhibition is -47.2%.

Take `COc1cccc(/C=N/NC(=O)c2[nH]nc3c2CCc2ccccc2-3)c1O`: the inhibition was 79.7% (active).

Regarding `Cc1ccc(-c2cc(=O)c3ccc(Cl)cc3[nH]2)cc1`, the inhibition is -13.4%.

Consider `Clc1ccc(CN2CCN(/N=C/c3cccnc3)CC2)cc1`, for which the inhibition was -6.8%.

`Clc1cccc(CN2COc3c(cc(Cl)c4cccnc34)C2)c1`: the inhibition was 74.6% (active).

Consider `O=C(Nc1ccccc1)c1ccc2c(c1)OCO2`, for which the inhibition was 58.8% (active).

In the case of `CCOC(=O)c1cnc(-n2nc(C)cc2C)nc1Nc1cccc(C(C)=O)c1`, the inhibition is -11.9%.

For `COC(=O)CSc1ncnc2c1cnn2-c1ccc(C)cc1C`, the inhibition is -3.9%.

On to `Cc1ccc2[nH]c(C)c(CCNC(=O)NC3CCCCC3)c2c1`, for which the inhibition was 2.7%.

Regarding `Cc1c(/C=N\NC(=O)c2cc3ccccc3o2)c2ccccc2n1C`, the inhibition is 78% (active).

`Cc1ccc(S(=O)(=O)N(C)c2ccc(OCC(=O)NC3=NCCS3)cc2)cc1`: the inhibition is -2.9%.

As to `CN1CCN(C(=O)CCc2nc(-c3ccc(Cl)cc3)no2)CC1`, the inhibition is 9.1%.

As to `COC(=O)c1ccc(CSc2nnc(N)s2)o1`, the inhibition is -10.2%.

As to `CCn1c(CNC(=O)c2ccc(OC)c(OC)c2)nnc1SCC(=O)Nc1ccccc1`, the inhibition was 45.9% (active).

For `COc1ccccc1/C=N\Nc1cc(C)nc(-n2nc(C)cc2C)n1`, the inhibition was 3.2%.

As to `CCOC(=O)c1cnc(-n2nc(C)cc2C)nc1-n1nc(C)cc1C`, the inhibition is 6%.

With `O=C(N/N=C/c1c(Cl)[nH]c2ccccc12)c1sc2ccccc2c1Cl`, the inhibition is -4.8%.

With `OCCC1CN(Cc2ccc3nsnc3c2)CCN1C1CCCC1` (stereo unspecified), the inhibition is -9.3%.

On to `O=C(CSc1ncn[nH]1)Nc1ccnc2ccccc12`, for which the inhibition was 4%.

As to `Cc1cccc(N2CCN(c3ccc(C(N)=O)cc3[N+](=O)[O-])CC2)c1C`, the inhibition was -15.7%.

`C/C(=N\NC(=O)Cc1ccc(F)cc1)c1ccc(F)cc1`: the inhibition is 10.7%.

As to `Cc1ccc(-c2cc(=O)c3ccc(F)cc3[nH]2)cc1`, the inhibition is -29.4%.

`C/C(Cn1nnc2ccccc21)=N\OC(=O)c1cc(F)c(F)cc1Cl`: the inhibition is -4.6%.

For the molecule `COc1ccc(NC(=O)CCNS(=O)(=O)c2ccc3c(c2)c(=O)n(C)c(=O)n3C)cc1OC`, the inhibition was 17.6%.

`Clc1ccc(N/N=C/c2cccs2)nn1`: the inhibition is -17.2%.

Regarding `Cc1ccc(-n2[nH]c(C)c(/C=N/NC(=O)c3cccc([N+](=O)[O-])c3)c2=O)cc1C`, the inhibition was -33.1%.

For `COc1ccc(C(CCNCc2ccccc2F)c2ccc(F)cc2)cc1` (stereo unspecified), the inhibition was 50.4% (active).

Regarding `COc1ccc(CCNC(=O)CC2SC(=Nc3cc(C)cc(C)c3)NC2=O)cc1OC` (stereo unspecified), the inhibition is 2.9%.

In the case of `COc1cc2c(cc1OC)CN(C(=O)c1cc(=O)c3ccccc3o1)CC2`, the inhibition is 13.7%.

Turning to `C/C(=N\NC(=O)c1ccc(CSc2nc(C)cc(C)n2)cc1)C1CCCCC1`, the inhibition was -23.6%.

Turning to `O=C(NCc1ccc2c(c1)OCO2)c1ccc2c(c1)C(=O)N(CC1CCCO1)C2=O` (stereo unspecified), the inhibition was 3.9%.

For the molecule `Cc1c(Cl)c([N+](=O)[O-])nn1CCCC(=O)Nc1cc(Cl)ccc1Cl`, the inhibition is -6.1%.

As for `COc1ccc(C)c(Cn2c(-c3nonc3N)nc3ccccc32)c1`, the inhibition was 90.7% (active).

Take `Cc1cc(-c2n[nH]c(=S)n2/N=C/C(Br)=C/c2ccccc2)n[nH]1`: the inhibition was 83.5% (active).

Consider `C[N+]1(CC(O)COc2ccccc2)CCN(C(=O)c2ccc([N+](=O)[O-])cc2)CC1` (stereo unspecified), for which the inhibition is 0.3%.

On to `CCOC(=O)N1CCN(C(=O)COc2ccc(Cl)cc2C)CC1`, for which the inhibition was 49.2% (active).

`COc1ccc(N2C(=O)CC(SC(C)C)C2=O)cc1` (stereo unspecified): the inhibition was -20.2%.

On to `COc1ccc(Nc2cc(C)nc(-n3nc(C)cc3C)n2)cc1`, for which the inhibition is 92.8% (active).

For `Nc1nonc1-c1nc2ccccc2n1CCC(=O)O`, the inhibition was -2%.

Take `COc1ccc(CCNS(=O)(=O)c2ccc(C(=O)NCc3ccco3)cc2)cc1OC`: the inhibition was -8.6%.

Turning to `O=C(CCc1n[nH]c(=O)[nH]c1=O)N/N=C/c1ccc(Br)o1`, the inhibition is -6.1%.

As to `O=C(CSc1nc2ccc(Nc3nc(N4CCOCC4)nc(N4CCOCC4)n3)cc2s1)NCc1ccco1`, the inhibition was -2.6%.

In the case of `S=c1[nH]nc(-c2cccnc2)n1/N=C/C(Cl)=C\c1ccccc1`, the inhibition was -36.5%.

Consider `COc1ccccc1CNC(=O)COc1ccc(C)nc1[N+](=O)[O-]`, for which the inhibition is -13.3%.

As to `COc1ccc(C(=O)NN(C)c2nc(-c3ccccc3)cc(C)c2S(C)(=O)=O)cc1`, the inhibition was -3.3%.

`O=C(OCC(=O)c1cccs1)C1=COCCO1`: the inhibition is -41.7%.

On to `Cc1ccc(NC(=O)c2ccc(Oc3ncccn3)cc2)cc1`, for which the inhibition is -39.8%.

Turning to `CN(NC(=O)c1ccccc1F)c1nc(C(F)(F)F)nc2ccccc12`, the inhibition was 91% (active).

Consider `CN1CCCN(C(=O)C2CCCCC2)CC1`, for which the inhibition was 4.4%.

Take `CCOc1cc(/C=C(/C#N)c2ccc(Cl)cc2)cc(Cl)c1OCC(=O)O`: the inhibition was 50.6% (active).

As to `Cc1cccc(CSc2ccc(-c3cccs3)nn2)c1`, the inhibition was -24.9%.

For `Cc1oc2c(c1C(=O)N1CCOCC1)C(=O)c1ccccc1C2=O`, the inhibition is 2.1%.

`CCc1ccc(CNC(=O)C2CC(=O)N(CCc3ccc(C)cc3)C2)cc1` (stereo unspecified): the inhibition is 50.9% (active).

For `CCOC(=O)c1ccccc1NS(=O)(=O)c1ccc(OC)cc1`, the inhibition is -5.3%.

Turning to `C=CCN1C2CCCC1CC(NC(=S)Nc1cccc(OC)c1)C2` (stereo unspecified), the inhibition was -2.4%.

With `CC(C)(C)NC(=O)NC(=O)COC(=O)C1(C)CC1(Cl)Cl` (stereo unspecified), the inhibition was 12.7%.

`COc1ccc(Cc2nnc(N/N=C/c3ccccc3O)[nH]c2=O)cc1OC`: the inhibition is 85.9% (active).

Regarding `NS(=O)(=O)c1ccc(NC(=O)COC(=O)c2ccc(Cl)nc2)cc1`, the inhibition was -14.1%.

Take `C/C(=N\NC(=O)Cc1ccc(Cl)cc1)c1ccccn1`: the inhibition was 58.9% (active).

`Cc1nn(C)c(C)c1S(=O)(=O)N1CCC(CO)(Cc2ccc(Cl)cc2)CC1`: the inhibition is 26.8%.

Consider `O=c1c2cc3c(=O)n(CC4CCCO4)c(=O)c3cc2c(=O)n1CC1CCCO1` (stereo unspecified), for which the inhibition was -21.8%.

Turning to `Cc1cc(C(=O)NNC(=O)CCC2CCCCC2)c(C)o1`, the inhibition is -4%.

On to `O=C(CNC(c1ccccc1)c1ccccc1)Nc1ccc(F)cc1`, for which the inhibition is -7.4%.

On to `C/C(=C\c1ccccc1)C1NC(=O)c2c(sc3c2CCCC3)N1` (stereo unspecified), for which the inhibition was 14.6%.

For the molecule `Cc1cccc(-n2c(C)cc(/C=N\NC(=O)c3cccs3)c2C)c1`, the inhibition is -62.9%.

In the case of `Cc1ccc(C(=O)NC(C)c2ccccc2)cc1Br` (stereo unspecified), the inhibition is 25.6%.

On to `COc1cc(/C=N\NC(=O)c2nonc2N)c(OC)cc1Br`, for which the inhibition was 1%.

The inhibition is the drop in the measured response relative to a control, in per cent.

These data come from PubChem BioAssay AID1285 (Columbia University Molecular Screening Center, 2008).
